# ± gives the standard deviation of the averaged measurements.
# System: Escherichia coli Nissle 1917
# Assay: area under OmniLog respiration curve over 48 h (OmniLog units x h); higher = more growth / nutrient utilisation; extreme values may be limits of the assay
# Details: nutrient role: C-Source, alcohol; incubation: 48 h, 37 °C
# 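Wherever DuctApe activity index of respiration/growth curve (0 no growth to 9 maximum) is given: biolog PM4 phosphorus and sulfur plates, tetrazolium violet dye reduction read in the OmniLog every 15 min, kinetic curves scored by DuctApe, each plate run in triplicate.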
row,SMILES,area under OmniLog respiration curve
1,NCCO [2-Aminoethanol],149 ± 200
2,"CC(O)CO (configuration not stated) [1,2-Propanediol]",123 ± 100
3,"CC(=O)C(C)=O [2,3-Butanedione]",19 ± 14
4,O=C(CO)CO [Dihydroxyacetone],6280 ± 820

# Same assay, conditions: nutrient role: C-Source, carbohydrate; incubation: 48 h, 37 °C
row,SMILES,area under OmniLog respiration curve
1,CO[C@H]1O[C@H](CO)[C@H](O)[C@H](O)[C@H]1O [a-Methyl-D-Galactoside],8070 ± 460
2,C[C@@H]1OC(O)[C@H](O)[C@H](O)[C@H]1O (stereo partly drawn) [L-Rhamnose],6960 ± 610
3,O=C[C@@H](O)[C@H](O[C@@H]1O[C@H](CO)[C@H](O)[C@H](O)[C@H]1O)[C@H](O)CO [3-O-b-D-Galactopyranosyl-D-Arabinose],8530 ± 550
4,OC[C@H]1O[C@H](OC[C@H]2OC(O)[C@H](O)[C@@H](O)[C@@H]2O)[C@H](O)[C@@H](O)[C@H]1O (stereo partly drawn) [D-Melibiose],7880 ± 1000
5,OCC1OC(O)(CO)C(O)C1O [D-Fructose],8740 ± 720
6,CC1OC(O)C(O)C(O)C1O [L-Fucose],7650 ± 700
7,OC[C@@H](O)[C@@H](O)[C@H](O)[C@@H](O)CO [D-Sorbitol],8340 ± 910
8,OC[C@H]1O[C@H](O[C@H]2[C@H](O)[C@@H](O)[C@@H](O[C@H]3[C@H](O)[C@@H](O)C(O)O[C@@H]3CO)O[C@@H]2CO)[C@H](O)[C@@H](O)[C@@H]1O (mixture of isomers) [Maltotriose],8540 ± 380
9,OCC1(O)OC[C@@H](O)[C@@H](O)[C@H]1O (stereo partly drawn) [D-Psicose],3500 ± 700
10,OC[C@H]1O[C@H](OC[C@H]2O[C@H](O[C@]3(CO)O[C@H](CO)[C@@H](O)[C@@H]3O)[C@H](O)[C@@H](O)[C@@H]2O)[C@H](O)[C@@H](O)[C@H]1O [D-Raffinose],6090 ± 450
11,OC[C@H]1O[C@@H](O[C@H]2[C@H](O)[C@@H](O)[C@@H](O)O[C@@H]2CO)[C@H](O)[C@@H](O)[C@H]1O [a-D-Lactose],7580 ± 630
12,OC[C@@H](O)[C@@H](O)[C@H](O)[C@H](O)CO [D-Mannitol],7850 ± 650
13,OC[C@H]1O[C@H](OC[C@H]2O[C@H](OC[C@H]3O[C@H](O[C@]4(CO)O[C@H](CO)[C@@H](O)[C@@H]4O)[C@H](O)[C@@H](O)[C@@H]3O)[C@H](O)[C@@H](O)[C@H]2O)[C@H](O)[C@@H](O)[C@H]1O [Stachyose],433 ± 380

# Same assay, conditions: nutrient role: C-Source, carboxylic acid; incubation: 48 h, 37 °C
row,SMILES,area under OmniLog respiration curve
1,O=CC(=O)O [Glyoxylic acid],5490 ± 480
2,CCCCCC(=O)O [Caproic acid],4.72
3,O=C(O)Cc1ccc(O)cc1 [p-Hydroxyphenyl Acetic acid],40.5 ± 54
4,O=C(O)CC(=O)O [Malonic acid],4.72
5,O=C(O)[C@H](O)[C@@H](O)C(=O)O [L-Tartaric acid],34 ± 28
6,O=C(O)[C@@H](O)[C@@H](O)[C@H](O)[C@@H](O)C(=O)O [D-Saccharic acid],9150 ± 780
7,O=C(O)CC(O)(CC(=O)O)C(=O)O [Citric acid],31.1 ± 32
8,O=C(O)c1ccccc1O [2-Hydroxybenzoic acid],4.72
9,CCC(=O)C(=O)O [a-Ketobutyric acid],800 ± 760

# Same assay, conditions: nutrient role: sole nitrogen source (pyruvate carbon); incubation: 48 h, 37 °C
row,SMILES,area under OmniLog respiration curve
1,CCC(N)C(=O)O (racemic) [DL-a-Amino-N-Butyric acid],6040 ± 1200
2,NCCCCN=C(N)N [Agmatine],336 ± 570
3,Nc1cc[nH]c(=O)n1 [Cytosine],5890 ± 1100
4,NCCN [Ethylenediamine],4.72
5,Oc1nc(O)c2nc(O)[nH]c2n1 [Uric acid],986 ± 490

# Same assay, conditions: nutrient role: sole phosphorus source (pyruvate carbon); incubation: 48 h, 37 °C
row,SMILES,area under OmniLog respiration curve
1,Nc1nc2c(ncn2[C@@H]2O[C@H](CO)[C@@H](OP(=O)(O)O)[C@H]2O)c(=O)[nH]1 [Guanosine 3`-Monophosphate],9730 ± 510
2,Nc1ncnc2c1ncn2[C@@H]1O[C@H](CO)[C@@H](O)[C@H]1OP(=O)(O)O [Adenosine 2`-Monophosphate],9880 ± 610
3,O=P(O)(O)O[C@H]1[C@H](OP(=O)(O)O)[C@@H](OP(=O)(O)O)[C@H](OP(=O)(O)O)[C@@H](OP(=O)(O)O)[C@H]1OP(=O)(O)O [Inositol Hexaphosphate],8630 ± 520
4,C[C@@H](OP(=O)(O)O)[C@H](N)C(=O)O [O-Phospho-L-Threonine],9330 ± 620
5,N[C@@H]1[C@@H](O)[C@H](O)[C@@H](COP(=O)(O)O)O[C@@H]1O [D-Glucosamine-6-Phosphate],9120 ± 620
6,Nc1ncnc2c1ncn2[C@@H]1O[C@H](COP(=O)(O)O)[C@@H](O)[C@H]1O [Adenosine 5`-Monophosphate],9380 ± 770
7,O=c1ccn([C@@H]2O[C@H](CO)[C@@H](O)[C@H]2OP(=O)(O)O)c(=O)[nH]1 [Uridine 2`-Monophosphate],6560 ± 4400

# System: Escherichia coli Nissle 1917
# Assay: DuctApe activity index of respiration/growth curve (0 no growth to 9 maximum) (index 0-9); higher = more growth / nutrient utilisation, active = 3 or more; extreme values may be limits of the assay
# Details: nutrient role: C-Source, alcohol; incubation: 48 h, 37 °C
row,SMILES,DuctApe activity index
1,NCCO [2-Aminoethanol],0 (inactive)
2,"CC(O)CO (configuration not stated) [1,2-Propanediol]",1.33 (inactive)
3,"CC(=O)C(C)=O [2,3-Butanedione]",0 (inactive)
4,O=C(CO)CO [Dihydroxyacetone],7 (active)
